Results filed as inconclusive are left out. Unmarked numbers belong to inactive results. Calls of active or inactive are those of the source. The call rests on the fitted dose curve; in most records, active means well fitted cell-killing curve with a large enough effect in the repeat runs; inconclusive means weak or mixed curves, or effect the other way; inactive means flat fitted curve, though single readings scatter.
On the % scale 0 is the no-effect control and ±100 the full control effect.

This experiment is described as follows: qHTS RealTime-Glo MT Cell Viability Assay in HEK293 cells - 0 hour (AID 1224880). Further: top concentration of the series differs between compounds; nearly all actives have a fitted effect of over 45% in size. The settings on record: RealTime-Glo luminescence; series mostly up to 76.8 µM; activity change, negative = cytotoxicity: at the top concentration. The source says: U.S. Tox21 Program National Center for Advancing Translational Sciences [NCATS] NIH Chemical Genomics Center [NCGC] U.S. Environmental Protection Agency [EPA] National Institutes of Environmental Health Sciences [NIEHS] National Toxicology Program [NTP] U.S. Food and Drug Administration [FDA] Tox21 Assay Overview: Measure of cell viability is critical in the cell-base assay. Analysis of cell viability is necessary for the characterization of cell responses to cytotoxic drugs and environmental stress. A RealTime-Glo MT Cell Viability Assay to monitor cell viability in real time of continues cell culture during 40 hours of compound treatment was used to screen Tox21 10K library compounds in Hek293 cells. The RealTime-Glo MT Cell Viability Assay is a nonlytic, homogeneous, bioluminescent method to measure cell viability in real time using a simple, plate-based method. The assay involves adding NanoLuc luciferase and a cell-permeant prosubstrate to cells in culture. Viable cells reduce the proprietary prosubstrate to generate a substrate for NanoLuc luciferase. This substrate diffuses from cells into the surrounding culture medium, where it is rapidly used by the NanoLuc Enzyme to produce a luminescent signal. The signal correlates with the number of viable cells, making the assay well suited for cytotoxicity studies.
Tox21 Assay Protocol Summary: The mixture of Hek293 cell suspension and reagents were dispensed at 600cells/6 ul/well in 1536-well tissue culture treated black solid bottom plates using a Multidrop dispenser. After the assay plates were incubated at a 37 C/5% CO2 incubator for 5 hours, 23 nL of compounds dissolved in DMSO, positive and negative controls was transferred to the assay plate by a pintool work station. The plates were incubated at 37 C for 40 hours. The luminescence intensity were measured at 0h, 8h, 16h, 24h, 32h and 40h time points using ViewLux plate reader during compound treatment.
For orientation: qHTS replaces the single test concentration by a dilution series.
For `c1csc(-c2ccc(-c3cccs3)s2)c1`, the “activity change, negative = cytotoxicity” value is -1.34%.

Take `COP(=O)(OC)Oc1ccc([N+](=O)[O-])cc1`: the “activity change, negative = cytotoxicity” value is 12.2%. `Cc1cnc2c(C(=O)O)c(Cl)ccc2c1`: the “activity change, negative = cytotoxicity” value was 2.79%. On to `NC(=O)C(Cl)Cl`, for which the “activity change, negative = cytotoxicity” value is -1.85%. Regarding `CC(C)Br`, the “activity change, negative = cytotoxicity” value was -17.7%.

For `CC(C)C(Br)C(=O)NC(N)=O` (stereo not given), the “activity change, negative = cytotoxicity” value is -1.44% [at 35.3 µM].

As to `CC1(C)[C@H](/C=C2\CCSC2=O)[C@@H]1C(=O)OCc1coc(Cc2ccccc2)c1`, the “activity change, negative = cytotoxicity” value was -14.2%.

Consider `CCc1cccc(C)c1N(C(=O)CCl)[C@@H](C)COC`, for which the “activity change, negative = cytotoxicity” value was 3.65%.

Turning to `N#Cc1c2ccccc2cc2ccccc12`, the “activity change, negative = cytotoxicity” value was -7.35%.

Turning to `O.O.O.O.O.O.O=S(=O)([O-])[O-].[Ni+2]`, the “activity change, negative = cytotoxicity” value is 0% [at 35.3 µM]. Same read-out and setting: for `CN1C(=O)[C@@H](NC(=O)c2cc3ccccc3[nH]2)N=C(c2ccccc2)c2ccccc21` the value was -11.9% [at 35.3 µM]; for `COC(=O)c1ccccc1S(=O)(=O)NC(=O)Nc1nc(C)nc(OC)n1`, 8.67%; for `FC(F)C(F)(F)OCC(Cn1cncn1)c1ccc(Cl)cc1Cl` (stereo not given), -0.637%.

On to `Cc1ccc(C)c2ccccc12`, for which the “activity change, negative = cytotoxicity” value was -7.06%. On to `CCOC(=O)Cc1ccccc1`, for which the “activity change, negative = cytotoxicity” value was 18.9%.

In the case of `CCCC[N+]1(C)CCCC1` (tested in a mixture with another compound), the “activity change, negative = cytotoxicity” value is 1.83%.

As for `Cc1cc(C2CC2)nc(Nc2ccccc2)n1`, the “activity change, negative = cytotoxicity” value was -1.15%. `CN(C)CCc1c[nH]c2ccccc12`: the “activity change, negative = cytotoxicity” value was 1.26%.

As for `C=C(C)C(=O)[O][Sn]([CH2]CCC)([CH2]CCC)[CH2]CCC`, the “activity change, negative = cytotoxicity” value is 26.7%. `CNC(=O)Oc1cc(C)cc(C(C)C)c1`: the “activity change, negative = cytotoxicity” value is 5.58%.

Regarding `C=CCBr`, the “activity change, negative = cytotoxicity” value is -2.42%. For the molecule `O=C(Cl)c1ccccc1F`, the “activity change, negative = cytotoxicity” value was 0.748%. Take `CC(Cc1ccccc1)N(C)Cc1ccco1` (stereo not given): the “activity change, negative = cytotoxicity” value was 6.83% [at 35.3 µM]. Turning to `O=C(CCCCl)c1ccc(F)cc1`, the “activity change, negative = cytotoxicity” value was 0.317% [at 35.3 µM]. On to `CC(C)=CCN1CC[C@@]2(C)c3cc(O)ccc3C[C@@H]1[C@@H]2C`, for which the “activity change, negative = cytotoxicity” value was -3.41%. On to `C=Cc1cccc(CCl)c1`, for which the “activity change, negative = cytotoxicity” value is -1.79% [at 200 µM].

Turning to `C#CCC1=C(C)C(OC(=O)C2C(C=C(C)C)C2(C)C)CC1=O` (stereo not given), the “activity change, negative = cytotoxicity” value is -1.12%. Take `CCCCc1ccccc1`: the “activity change, negative = cytotoxicity” value is -5.78%.

As for `C#CC1(O)CCCCC1`, the “activity change, negative = cytotoxicity” value is 13.8%. On to `CC(C)NCC(O)c1ccccc1Cl` (stereo not given), for which the “activity change, negative = cytotoxicity” value was 2.93% [at 35.3 µM]. As to `CO/N=C(\C(=O)OC)c1ccccc1CO/N=C(\C)c1cccc(C(F)(F)F)c1`, the “activity change, negative = cytotoxicity” value was -1.38%.

`CNC(C)(C)Cc1ccccc1`: the “activity change, negative = cytotoxicity” value is 7.62% [at 35.3 µM]. On the same count and under the same terms, for `O.O.O.O.O.O.O.O=S(=O)([O-])[O-].[Co+2]` the value was -11.7%. With `S=C=Nc1ccccc1`, the “activity change, negative = cytotoxicity” value is 2.45%. For `ClC(Cl)C(Cl)(Cl)Cl`, the “activity change, negative = cytotoxicity” value is 1.16%.

`O=c1[nH]c(Cl)c(Cl)cc1Cl`: the “activity change, negative = cytotoxicity” value was -18.5%. `c1ccc(N=NNc2ccccc2)cc1`: the Potency entry was “inactive”. Take `COc1ccc2c(c1OC)C(=O)O[C@@H]2[C@H]1c2cc3c(cc2CCN1C)OCO3`: the “activity change, negative = cytotoxicity” value is -3.16%. Consider `CN(C)C(=S)SSC(=S)N(C)C`, for which the Potency result was “inactive”. Regarding `CCOC(=O)CCN(SN(C)C(=O)Oc1cccc2c1OC(C)(C)C2)C(C)C`, the “activity change, negative = cytotoxicity” value is -1.87%.

The values above are taken from PubChem BioAssay (Tox21).
